# Measurements from PubChem BioAssay.
# Activity calls are given as the source filed them.
# What was measured:
# [1] = optical density shifts of acrAB sulA E. coli – strain DRC41, OD650, 48 h, E. coli filamentation inducer project, primary screen (AID 1152); settings: higher = more signal, called active from +8 up or from −8 down;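 note: E. coli MC1000 strain DRC41 lacking acrAB efflux pump and sulA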
# [2] = probe aLefty1 binding on compound microarray – biochemical, small-molecule microarray, 635/667 nm fluorescence, primary screen (AID 1153); settings: higher = more signal;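 note: score merges spot fluorescence with signal-to-noise ratio from the scanned slide images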
# [3] = plasmodial surface anion channel blockers, osmotic lysis – cell-based, P. falciparum Indochina, OD700, 1 h, primary screen (AID 1154); settings: P. falciparum Indochina infected RBC osmotic lysis, higher = more signal, called active from +8 up or from −8 down
# [4] = plasmodial surface anion channel blockers, osmotic lysis – cell-based, P. falciparum Indochina, OD700, 2 h, primary screen (AID 1155);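 note: lysis reports solute entry through the parasite surface anion channel PSAC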; settings: P. falciparum Indochina infected erythrocytes, higher = more signal, called active from +8 up or from −8 down
# [5] = changes in parasitized red cell lysis, either direction – P. falciparum Indochina, OD700, 3 h, PSAC antagonist project, primary screen (AID 1156); settings: P. falciparum-infected erythrocytes, osmotic lysis, higher = more signal, called active from +8 up or from −8 down
# [6] = plasmodial surface anion channel blockers, osmotic lysis – cell-based, P. falciparum Indochina, OD700, 18 h, primary screen (AID 1157); settings: P. falciparum Indochina infected erythrocytes, osmotic lysis OD700, 18 h; higher = more signal, called active from +8 up or from −8 down
# [7] = S6 kinase pathway phospho-S6 level changes – cell-based, A549, cytoblot, luminescence, serum-stimulated, primary screen (AID 1158); settings: 5 h, higher = more signal;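 note: serum-stimulated A549 lung adenocarcinoma cells; signal is phosphorylated S6 detected by cytoblot immunostaining with HRP secondary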
# [8] = target: NADPH oxidase 2 (Homo sapiens) (UniProt P04839); assay: compounds shifting NOX2 Amplex Red fluorescence – cell-based, HEK293-NOX2, PMA-stimulated, NOX inhibitor project, primary screen (AID 1159); settings: 45 min, higher = more signal, called active from +8 up or from −8 down; note: test concentration not given here
# Chain of NADPH oxidase 2 (Homo sapiens) (P04839 whole entry, looked up): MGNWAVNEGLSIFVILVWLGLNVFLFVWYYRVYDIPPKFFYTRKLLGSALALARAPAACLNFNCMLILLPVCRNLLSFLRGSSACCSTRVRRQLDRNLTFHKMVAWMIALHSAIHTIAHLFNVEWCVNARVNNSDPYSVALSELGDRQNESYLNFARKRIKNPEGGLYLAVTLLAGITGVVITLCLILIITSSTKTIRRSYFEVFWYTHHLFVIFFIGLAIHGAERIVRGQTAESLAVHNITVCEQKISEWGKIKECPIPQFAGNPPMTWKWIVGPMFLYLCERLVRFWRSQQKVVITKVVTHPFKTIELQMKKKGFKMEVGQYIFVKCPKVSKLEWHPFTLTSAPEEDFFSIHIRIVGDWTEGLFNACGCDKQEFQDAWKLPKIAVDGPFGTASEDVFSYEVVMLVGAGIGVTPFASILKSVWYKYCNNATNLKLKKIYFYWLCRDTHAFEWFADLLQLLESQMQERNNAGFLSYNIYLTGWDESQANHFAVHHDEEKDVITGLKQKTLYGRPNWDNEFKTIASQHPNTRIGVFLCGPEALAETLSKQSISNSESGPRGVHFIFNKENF
# [9] = target: NADPH oxidase 4 (Homo sapiens) (UniProt Q9NPH5); assay: compounds shifting NOX4 Amplex Red fluorescence – cell-based, HEK293-NOX4, tetracycline-induced, NOX inhibitor project, primary screen (AID 1160); settings: HEK293-NOX4, Amplex Red H2O2 fluorescence, 45 min; higher = more signal, called active from +8 up or from −8 down
# Chain of NADPH oxidase 4 (Homo sapiens) (Q9NPH5 whole entry, looked up): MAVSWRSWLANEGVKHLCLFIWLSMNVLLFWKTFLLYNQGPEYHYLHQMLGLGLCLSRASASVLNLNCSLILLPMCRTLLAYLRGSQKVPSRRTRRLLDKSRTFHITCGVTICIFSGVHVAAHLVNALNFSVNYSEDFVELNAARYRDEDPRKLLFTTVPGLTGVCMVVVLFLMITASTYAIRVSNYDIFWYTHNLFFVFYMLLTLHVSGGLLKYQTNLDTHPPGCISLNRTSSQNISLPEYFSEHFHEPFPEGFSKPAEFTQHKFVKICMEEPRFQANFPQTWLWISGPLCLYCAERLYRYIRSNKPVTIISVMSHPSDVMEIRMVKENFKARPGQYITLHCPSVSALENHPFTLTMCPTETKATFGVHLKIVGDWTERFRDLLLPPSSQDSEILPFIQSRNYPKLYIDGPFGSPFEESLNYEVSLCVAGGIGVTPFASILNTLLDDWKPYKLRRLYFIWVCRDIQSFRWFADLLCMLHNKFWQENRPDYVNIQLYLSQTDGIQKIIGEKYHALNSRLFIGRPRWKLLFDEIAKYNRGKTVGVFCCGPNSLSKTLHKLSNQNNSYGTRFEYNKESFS
# [10] = target: NADPH oxidase 5 (Homo sapiens) (UniProt Q96PH1); assay: compounds shifting NOX5 Amplex Red fluorescence – cell-based, HEK293-NOX5, NOX inhibitor project, primary screen (AID 1161); settings: HEK293-NOX5, ionomycin, 45 min, higher = more signal
# Chain of NADPH oxidase 5 (Homo sapiens) (Q96PH1 whole entry, looked up): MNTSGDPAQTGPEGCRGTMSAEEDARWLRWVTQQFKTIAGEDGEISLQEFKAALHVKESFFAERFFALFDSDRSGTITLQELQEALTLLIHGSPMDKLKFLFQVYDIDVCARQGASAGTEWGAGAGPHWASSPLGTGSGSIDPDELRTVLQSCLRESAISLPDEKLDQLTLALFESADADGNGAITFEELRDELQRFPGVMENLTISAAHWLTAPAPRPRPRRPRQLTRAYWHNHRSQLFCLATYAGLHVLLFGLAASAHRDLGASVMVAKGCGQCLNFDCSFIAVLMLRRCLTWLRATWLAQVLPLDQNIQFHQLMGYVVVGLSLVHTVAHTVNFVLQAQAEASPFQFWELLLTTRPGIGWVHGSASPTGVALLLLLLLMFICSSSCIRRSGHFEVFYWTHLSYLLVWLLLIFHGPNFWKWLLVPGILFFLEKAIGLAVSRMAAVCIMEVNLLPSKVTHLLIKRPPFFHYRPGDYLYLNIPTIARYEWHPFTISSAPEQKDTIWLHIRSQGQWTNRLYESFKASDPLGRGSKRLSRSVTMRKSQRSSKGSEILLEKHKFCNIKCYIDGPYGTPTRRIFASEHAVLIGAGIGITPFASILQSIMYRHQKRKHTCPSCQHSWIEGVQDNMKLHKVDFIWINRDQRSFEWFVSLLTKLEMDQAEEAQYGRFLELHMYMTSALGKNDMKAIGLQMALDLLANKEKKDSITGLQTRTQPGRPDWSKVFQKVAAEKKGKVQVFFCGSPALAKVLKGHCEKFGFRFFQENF
# [11] = compound effects on lung adenocarcinoma cell viability – A549, calcein-AM fluorescence, 48 h, basal, profiling panel (AID 1162); settings: higher = more signal; note: test concentration not given here
# [12] = compound effects on differentiated 3T3-L1 adipocyte viability – cell-based, 3T3-L1 adipocytes, calcein-AM fluorescence, 48 h, basal, profiling panel (AID 1163); settings: 3T3-L1 adipocytes viability, higher = more signal; note: test concentration not given here
# [13] = compound effects on hepatocellular carcinoma cell viability – HepG2, calcein-AM fluorescence, 48 h, basal, profiling panel (AID 1164); settings: higher = more signal; note: test concentration not given here
# [14] = compound effects on multiple myeloma cell viability – MM1S, calcein-AM fluorescence, 48 h, basal, profiling panel (AID 1165); settings: higher = more signal;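 note: viability of MM1S multiple myeloma cells under basal unstimulated conditions; test concentration not given here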
# [15] = calcein-AM signal in unstimulated myeloma cells – cell-based, calcein-AM fluorescence, 48 h, PK04 Diversity Set, profiling panel (AID 1166); settings: RPMI8226 myeloma viability, higher = more signal;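 note: cells grown under basal conditions without added stimulus; test concentration not given here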
# [16] = JC-1 mitochondrial signal, unstimulated HepG2 cells – cell-based, JC-1 fluorescence, 24 h, 100 nL compound, profiling panel (AID 1167); settings: HepG2 mitochondrial potential, higher = more signal; note: test concentration not given here
# [17] = JC-1 mitochondrial signal, unstimulated adipocytes – cell-based, JC-1 fluorescence, 3T3-L1 adipocytes, 24 h, 100 nL compound, profiling panel (AID 1168); settings: JC-1 mitochondrial fluorescence, higher = more signal, called active from +8 up or from −8 down; note: test concentration not given here
# [18] = JC-1 mitochondrial signal, unstimulated myeloma cells – cell-based, JC-1 fluorescence, RPMI8226, 24 h, 100 nL compound, profiling panel (AID 1169); settings: JC-1 mitochondrial potential fluorescence, higher = more signal; note: test concentration not given here
# [19] = JC-1 mitochondrial signal, unstimulated MM1S myeloma – cell-based, JC-1 fluorescence, 24 h, 100 nL compound, profiling panel (AID 1170); settings: MM1S mitochondrial potential, higher = more signal; note: test concentration not given here
# [20] = resazurin metabolic signal in A549 cells – cell-based, resazurin fluorescence, 24 h, PK04 Diversity Set, profiling panel (AID 1171); settings: A549 viability, higher = more signal, called active from +8 up or from −8 down; note: test concentration not given here
Structure (SMILES),z-score [1],composite z-score [2],z-score [3],z-score [4],z-score [5],z-score [6],z-score [7],z-score [8],z-score [9],z-score [10],z-score [11],z-score [12],z-score [13],z-score [14],z-score [15],z-score [16],z-score [17],z-score [18],z-score [19],z-score [20]
O=C(NCC(F)(F)F)[C@@H]1c2ccccc2C(=O)N(CC23CC4CC(CC(C4)C2)C3)[C@H]1c1ccc(CO)cc1,1.17 (inactive),0.0585,0.75 (inactive),-0.399 (inactive),-0.2 (inactive),-0.264 (inactive),3.83,0.49 (inactive),-0.0154 (inactive),0.19,1.5,1.27,2.14,-0.347,0.777,1.08,-0.154 (inactive),0.417,-0.457,0.637 (inactive)
N#Cc1ccc(C(O)C2C=CC3C(=O)NC(=O)C3N2Nc2ccccn2)cc1 (stereo not given),0.261 (inactive),0.0341,0.104 (inactive),-0.88 (inactive),-0.138 (inactive),-1.01 (inactive),-0.0329,-1.73 (inactive),-2.92 (inactive),-1.67,0.517,-0.239,1.43,0.435,-0.792,-0.183,-0.277 (inactive),0.274,-0.839,-1.36 (inactive)
O=c1cccc(-c2ccccc2C(F)(F)F)o1,-0.934 (inactive),0.69,0.168 (inactive),0.761 (inactive),-0.627 (inactive),0.341 (inactive),-0.67,0.409 (inactive),0.0518 (inactive),-0.982,-0.976,-0.0994,0.21,0.634,-0.475,-0.72,0.254 (inactive),0.835,-1.3,-0.262 (inactive)
CC(C)CNC(=O)[C@@]1(C)c2ccccc2C(=O)N(Cc2cc(F)cc(C(F)(F)F)c2)[C@H]1c1ccc(CO)cc1,-0.144 (inactive),0.163,2.26 (inactive),0.684 (inactive),0.33 (inactive),0.253 (inactive),0.0857,-0.152 (inactive),0.261 (inactive),-0.364,-0.0148,1.32,-0.49,0.545,0.594,0.455,-0.175 (inactive),-0.638,0.0607,0.906 (inactive)
CCCC[C@@H]1C[C@H]1[C@@H](NC(=O)c1ccc(C(F)(F)F)cc1)c1ccc(C(=O)OC)cc1,-0.499 (inactive),0.375,8.27 (active),0.851 (inactive),0.512 (inactive),0.422 (inactive),-0.0327,-0.628 (inactive),0.497 (inactive),1.03,-0.844,-0.55,-1.33,-1.97,-1.73,-0.84,0.282 (inactive),-0.167,-1.72,0.312 (inactive)
COc1ccccc1CN1C(=O)c2ccccc2[C@](Cc2ccccc2I)(C(=O)NCCCN(C)C)[C@@H]1c1ccc(CO)cc1,-6.9 (inactive),-0.275,2.8 (inactive),-0.551 (inactive),-5.31 (inactive),-0.379 (inactive),-2.54,-10.2 (active),-4.81 (inactive),-4.8,-4.38,-0.247,-5.12,-3.81,-4.39,-3.01,1.29 (inactive),-1.03,-2.23,-7.15 (inactive)
COc1ccc([Si](C)(C)[C@H]2[C@H](CCn3cc([C@H](O)c4ccccc4)nn3)O[C@@]3(C(=O)N(c4ccccc4)c4ccccc43)[C@@H]2C)cc1,1.13 (inactive),0.0004,6.6 (inactive),1.67 (inactive),0.56 (inactive),1.23 (inactive),0.448,1.47 (inactive),1.3 (inactive),1.33,-0.13,0.885,-1.31,-0.54,-3.18,1.63,0.291 (inactive),-0.932,-0.794,-0.853 (inactive)
COC(=O)[C@]1(CO)N=C(c2ccc(OCCCO)cc2)O[C@@H]1c1ccccc1CN=[N+]=[N-],0.699 (inactive),-0.0626,7.47 (inactive),0.731 (inactive),1.34 (inactive),0.497 (inactive),-0.405,-0.259 (inactive),-0.0289 (inactive),0.234,0.0394,0.131,0.422,0.28,0.0032,-0.253,0.039 (inactive),0.00663,0.0223,-0.49 (inactive)
CC(C)=CCN(C(=O)C#Cc1ccccc1)[C@H](CO)c1ccccc1,-4.56 (inactive),-0.0876,16.8 (active),3.67 (inactive),-2.25 (inactive),0.402 (inactive),0.21,2.15 (inactive),-1 (inactive),-3.76,-3.88,-0.522,-5.06,-3.2,-4.1,-3.07,0.983 (inactive),-1.24,-2.54,-2.45 (inactive)
